The campaign covered roughly 340,000 compounds. About 3,300 (0.97%) were called active. Another 9% or so got no clear call; they are omitted. Calls come from the whole dose curve; as a rule, active = well fitted inhibition curve with a large enough effect; inconclusive = small, poorly fitted or top-dose-only effect, or effect the other way; inactive = flat fitted curve, though single readings scatter. This is one part of the list.
Potency is the fitted concentration of half-maximal effect.

A short description of the assay: qHTS Assay for Modulators of miRNAs and/or Inhibitors of miR-21. Note: nearly all actives have a fitted effect of over 55% in size. The note with it: HeLa miR-21-FLuc reporter, luciferase luminescence, 48 h; actives lower the signal. The procedure, abridged:
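Luminescence from a firefly luciferase reporter carrying a miR-21 binding site downstream, stably expressed under a CMV promoter in HeLa cells that make miR-21 endogenously, reports miRNA modulation after 48 h compound exposure up to approximately 40uM final.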
Background: Quantitative high-throughput screening tests each substance at several concentrations.
For `CC(=O)N1N=C(c2ccc(C)cc2)CC1c1ccco1` (configuration not stated), the Potency is 16.5 µM (active).
For `O=C(N=C1N=C2C=CC(Br)=CN2Cc2ccccc21)c1ccc([N+](=O)[O-])cc1[N+](=O)[O-]` the value was 3.69 µM (active); for `Cc1snc(SCC(=O)c2ccc(F)cc2)c1C#N`, 4.65 µM (active).
As for `Cc1cc(C(=O)NNC(=S)Nc2ccccc2C)cs1`, the Potency was 1.65 µM (active).
For the compound `Cc1cc(C)c2c(N)c(C(=O)NCC3CCCCC3)sc2n1`, the Potency is 6.56 µM (active).
For `C(=N\N=C\c1cccs1)/c1cccs1` the value was 5.21 µM (active).
For `CCn1cnc2cc(NCc3ccc(C)cc3)ccc21` the value was 5.21 µM (active).
As for `COc1ccccc1OCC(=O)Nc1ccc2c(c1)OCCO2`, the figure is 8.26 µM (active); as for `CCc1ccc(CNc2ccc3c(c2)ncn3CC)cc1`, 5.21 µM (active).
As to `CN(C)C(=O)c1ccc(-c2cc(C(F)(F)F)nn2C)s1`, the Potency is 6.56 µM (active).
As for `CCSc1nnc2ccc(-c3ccc(OC)c(OC)c3)nn12`, the figure is 14.7 µM (active); as for `COc1ccc(-c2nn(-c3ccccc3)cc2N)cc1`, 3.69 µM (active); as for `C/C(=N\Nc1nc(-c2ccccc2)cs1)c1cccs1`, 8.26 µM (active).
With `CCCCn1cnc2sc(-c3ccccc3)cc2c1=O`, the Potency was 1.31 µM (active).
As for `Cc1nc2cc(NC(=O)Nc3cccc4ccccc34)ccc2n1C`, the figure is 2.93 µM (active).
For `CC(=O)c1ccc(N2CCc3ccccc3C2)c([N+](=O)[O-])c1` the value was 9.27 µM (active); for `COCc1cc(C)nc2sc(C(=O)Nc3cc(C)ccc3F)c(N)c12`, 7.36 µM (active); for `Oc1c(/C=N/c2ccccn2)sc2ccccc12`, 2.07 µM (active).
For `CN(CCC#N)C(=O)c1cc2c(s1)-c1ccccc1SC2` the value was 4.14 µM (active).
For `COc1ncnc2c1oc1ccccc12`, the Potency is 8.26 µM (active).
For `Cc1c(C(N)=O)sc2nc(-c3ccccc3)cn12` the value was 11.7 µM (active).
As to `COc1ccc(/C=C/C(=O)N(C)C2CCCCC2)cc1Br`, the Potency is 9.27 µM (active).
For `O=C(NCc1csc(-c2cccs2)n1)C1CCCCC1` the value was 5.21 µM (active).
For `CCN(CC)C(=O)c1ccc(-c2cccs2)s1` the value was 6.56 µM (active); for `Cc1ccc(CNC(=O)c2ccc(NC(=O)c3nsc4ccccc34)cc2)cc1`, 1.65 µM (active); for `Cc1cccc(-c2noc(-c3cc(C(C)C)[nH]n3)n2)c1`, 0.464 µM (active).
For `Cc1cccc(-n2ncc3c(NC4CCCCC4)ncnc32)c1` the value was 0.414 µM (active); for `COc1ccc(-c2cc3nc(C)cc(C)n3n2)cc1`, 3.29 µM (active); for `O=C(O)c1ccc(N/N=C2/CCCc3ccccc32)cc1`, 6.56 µM (active).
As for `CCn1c(SCc2nc3ccccc3s2)nnc1-c1ccccc1`, the Potency was 16.5 µM (active).
With `O=C(N/N=C/c1cccs1)c1c[nH]c2ccccc12`, the Potency is 7.36 µM (active).
For `O=C(COc1ccccc1F)N/N=C1\CCCc2ccccc21` the value was 3.29 µM (active).
For `COc1ccc(OCC(=O)Nc2ccc(-c3nc4cc(C)c(C)cc4o3)cc2)cc1` the value was 0.131 µM (active); for `Cc1nc(-c2noc(-c3ccccc3Cl)n2)c(C(F)(F)F)o1`, 11.7 µM (active).
As to `CCOC(=O)c1sc(-c2ccc(OC)cc2)cc1N`, the Potency is 0.927 µM (active).
As for `Cc1c(-c2ccccc2)[nH]n2c(=O)c3c(nc12)CCCC3`, the figure is 2.93 µM (active).
As for `CCCC(=O)Nc1sc2c(c1C#N)CCCCC2`, the figure is 2.93 µM (active).
For `CCOc1ccc(C2=NC(c3ccc(OC)cc3)=Nc3ccc(Cl)cc3N2)cc1` the value was 18.5 µM (active).
Consider `Cn1cccc1/C=C1\SC(=O)N(c2ccccc2)C1=O`, for which the Potency is 0.927 µM (active).
As for `Cc1ccc(OCc2cn3cccnc3n2)cc1`, the Potency is 2.07 µM (active).
For `c1ccc(NCC2OCc3ccccc3CO2)cc1` the value was 4.65 µM (active); for `O=C(CNC(=O)c1ccccc1F)N/N=C/c1ccc2c(c1)OCO2`, 18.5 µM (active).
Take `NC(=O)NC(=O)C(Nc1ccc(N2CCCCC2)cc1)c1ccccc1` (configuration not stated): the Potency was 13.1 µM (active).
As for `Cc1ccc(-n2nnc(-c3ccnc4ccccc34)n2)cc1`, the figure is 1.85 µM (active).
As to `Cc1ccc(Nc2ncnc3sc(C)c(C)c23)cc1`, the Potency was 14.7 µM (active).
As for `Cc1cc(C)cc(Nc2ccc(C(=O)O)cc2N)c1`, the figure is 18.5 µM (active); as for `Cc1cn2c(=O)cc(COC(=O)c3cccc(NC(=O)COc4ccccc4Cl)c3)nc2s1`, 0.329 µM (active); as for `N/C(=N\OC(=O)Cc1ccccc1)c1ccccc1Cl`, 5.85 µM (active).
As for `Cc1ccccc1-c1nnc(-c2cccs2)o1`, the figure is 6.56 µM (active).
As for `Cn1c(NC(=O)c2cccc(Cn3cc(Cl)cn3)c2)nc2ccccc21`, the figure is 4.65 µM (active).
For `Cc1cc(=O)oc2cc(NC(=O)c3ccccc3Cl)ccc12`, the Potency was 3.69 µM (active).
As for `Cc1ccnc(NC(=O)c2cc3ccccc3oc2=O)c1`, the figure is 0.414 µM (active); as for `CNc1ccccc(-c2ccc3cc4c(cc3n2)OCO4)c1=O`, 2.61 µM (active); as for `CCc1ccc2oc(C(=O)Nc3nonc3CC)c(C)c2c1`, 2.93 µM (active).
For `Clc1ccc(N/N=C/c2ccncc2)cc1Cl` the value was 8.26 µM (active); for `Cc1nc2cc(Cl)c(Cl)cc2nc1C`, 16.5 µM (active); for `O=C(Cn1cccc1C(=O)c1ccccc1)NCc1ccccc1Cl`, 11.7 µM (active).
As for `O=C(CCCn1c(=O)c2cccn2c2ccccc21)NCCc1ccc(Cl)cc1`, the figure is 1.47 µM (active); as for `C/C(=N\NC(=O)c1ccoc1C)c1ccc(Br)s1`, 11.7 µM (active).
In the case of `N/C(=N\OC(=O)c1ccc2c(c1)OCO2)c1cccnc1`, the Potency was 3.69 µM (active).
As for `C/C(=N\Nc1nncc2ccccc12)c1ccc(C(C)(C)C)cc1`, the figure is 7.36 µM (active); as for `CCCCCCSc1nc(N)c2c3c(sc2n1)CCCC3C` (configuration not stated), 14.7 µM (active).
For `C[C@H](NS(=O)(=O)c1ccc(Cl)cc1)C(=O)OCC(=O)NC(=O)Nc1ccc2c(c1)OCCO2` the value was 13.1 µM (active); for `Nc1nc(Nc2cccc(Cl)c2)nc(NCc2ccco2)c1[N+](=O)[O-]`, 13.1 µM (active); for `COc1ccc(Cl)cc1C(=O)Nc1ccc2oc(-c3ccc(C(C)(C)C)cc3)nc2c1`, 4.65 µM (active).
For `N/C(Cc1ccc([N+](=O)[O-])cc1)=N\OC(=O)c1ccccc1F` the value was 16.5 µM (active); for `CCn1nccc1C(=O)Nc1ccc(Cl)c(Cl)c1`, 8.26 µM (active).
